Source: PubChem BioAssay
Results filed as inconclusive are left out. The source made the active and inactive calls. Unless noted, no stated cut-off is given here; in the data, active means percent of DMSO control GFP below about 86%; inactive means the rest, inconclusive results apart.

Columns and labels:
[1] = yeast TOR pathway RPL19A-GFP modulators, primary screen, cell-based, S. cerevisiae, multiplex flow cytometry (AID 1862);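 further: lower values mimic rapamycin by blocking the RPL19A rise seen in DMSO cells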; conditions: S. cerevisiae RPL19A-GFP strain, flow cytometry fluorescence, 3 h; at 10 µM; stronger effect = lower value
[2] = modulators of MEP2-GFP levels in yeast, primary screen, S. cerevisiae, multiplex flow cytometry (AID 1867;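 active means GFP response, as percent of the DMSO control, above the screen-wide mean plus 3 SD, about 139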;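 further: median GFP channel fluorescence of barcode-gated MEP2-GFP cells measured by flow cytometry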); conditions: S. cerevisiae MEP2-GFP strain, 3 h, at 10 µM, stronger effect = higher value, 100% means same as DMSO wells
[3] = modulators of CIT2-GFP expression in yeast, primary screen, S. cerevisiae, GFP fusion, multiplex flow cytometry (AID 1870;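 active means percent response above a set limit, the screen-wide mean plus 3 SD, cut at about 130% in these data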;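 further: barcoded CIT2-GFP strain pooled with four other GFP strains with rapamycin as positive control; median GFP fluorescence per well over plate mean of DMSO wells so 100% = DMSO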); conditions: 3 h, at 10 µM, stronger effect = higher value
[4] = modulators of LAP4-GFP expression in yeast, primary screen, S. cerevisiae, multiplex flow cytometry (AID 1873;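 active means GFP signal, as percent of the solvent control, above the screen mean plus 3 SD, about 149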); conditions: 3 h, at 10 µM, stronger effect = higher value
[5] = modulators of AGP1-GFP expression in yeast TOR pathway, primary screen, cell-based, multiplex flow cytometry, S. cerevisiae (AID 1887;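 active means GFP signal above the screen-wide mean plus 3 SD, that is over about 124.5% of the solvent control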;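 further: AGP1-GFP fusion strain of S. cerevisiae within a five-strain barcoded multiplex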); conditions: 3 h, at 10 µM, stronger effect = higher value
[6] = inhibitors of CD8+ T cell-vesicle binding, pilot screen, LFA-1/ICAM-1 modulator project, MLPCN validation set, flow cytometry (AID 2523;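 active means response below a set limit, under 55% cells CD8-positive and vesicle-bound, and CD8 cells' 90th-percentile brightness under 279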;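 on vesicle binding response: mean PE anti-B7-1 fluorescence of CD8+ cells relative to row control; 100% = QL9-loaded vesicles with DMSO vehicle in the same plate row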); conditions: 2C mouse CD8+ T cells, at 7 µM, stronger effect = lower value; double positive events: measured here: CD8+/vesicle+ event percentage
[7] = target: Integrin beta-1 (Homo sapiens) + Integrin alpha-4 (Homo sapiens) (UniProt P13612+P05556); test: inhibition of HUTS-21 binding to VLA-4, pilot screen, VLA-4 allosteric modulator project, U937 cells, HUTS-21 mAb, flow cytometry, validation set (AID 2674;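 active means inhibition above 50%, about 3 SD of the validation set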;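 further: antibody binding induced by the VLA-4 ligand LDV present at three times its Kd; 0% = LDV ligand with antibody and no compound and 100% = antibody without LDV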); conditions: HUTS-21 LIBS mAb binding, at 6.7 µM, stronger effect = higher value, binding induced by LDV ligand
[8] = superoxide lowering in aged yeast cells, pilot screen, validation compound set (AID 2706;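 active means superoxide response below 65% of plate, a cut near 3 SD across the whole screen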;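 further: yeast exposed to compound for one week at 30 degrees C before staining; 100% = mean of all compound wells on the same plate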); conditions: S. cerevisiae aging, superoxide DHE fluorescence; at 10 µM; stronger effect = lower value
[9] = target: Beta-adrenergic receptor kinase 1 (Homo sapiens) (UniProt P25098); test: GRK2 binders displacing RNA aptamer, biochemical, validation, human GRK2, bead flow cytometry (AID 488806;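 active means aptamer binding inhibition above 30%, about 3 SD of noise from non-fluorescent compounds; inactive means inhibition at or below 30%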); conditions: bead-bound GRK2, FAM-aptamer displacement, at 10 µM, stronger effect = higher value
[10] = target: Beta-2 adrenergic receptor (Homo sapiens) (UniProt P07550); test: beta2AR agonists driving receptor internalization, pilot screen, cell-based, FAP fluorogen, flow cytometry, validation set (AID 504459;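 active means percent response above 42, roughly 3 SD of non-fluorescent test compounds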;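 further: agonist-driven loss of surface beta2AR via internalization measured by FAP dye flow cytometry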); conditions: Am2.2-beta2AR cells, FAP surface receptor flow cytometry; at 10 µM; stronger effect = higher value
[11] = target: AP-2 complex subunit beta (Homo sapiens) (UniProt P63010); test: inhibitors of arrestin peptide binding to AP2, pilot screen, biochemical, validation set, GST-AP2 beads, flow cytometry (AID 504541;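 active means inhibition above 54%, about 3 SD of non-fluorescent compounds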;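 further: AP2 carries R879A mutation and is captured from E. coli lysate; bead-bound FITC arrestin peptide fluorescence measuring arrestin peptide binding to AP2; 0% = DMSO wells and 100% = excess unlabeled arrestin peptide control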); conditions: FITC arrestin peptide, at 10 µM, stronger effect = higher value, AP2 beta2 appendage fragment, R879A mutant
[12] = yeast V-ATPase proton transport modulators, S. cerevisiae, pHLuorin, HTS validation (AID 504600; in the data active means response above about 15%;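 further: plate controls were DMSO for no effect and reference compound for full effect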); conditions: S. cerevisiae pHLuorin cytosolic pH, at 10 µM, stronger effect = higher value
[13] = system: anti-desmoglein-3 scFv antibody binding to human DSG3; test: inhibitors of anti-DSG3 scFv binding to DSG3, pilot screen, biochemical, validation compound set, bead-based, flow cytometry (AID 588368;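 active means binding below the plate cutoff, the plate median minus 3 SD, with a reading above zero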;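 further: signal is the median channel fluorescence of bead-bound GFP antibody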); conditions: Protein G beads, DSG3-Fc, scFv-GFP binding, at 10 µM, stronger effect = lower value
[14] = inhibitors of fungal efflux pumps CDR1, CDR2, MDR1, pilot screen, validation compound set, multiplex, phenotypic (AID 588506;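 active means efflux inhibition above 0.42, the validation set average plus 4 SD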;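 further: Nile Red retained in cells so higher fluorescence means more efflux inhibition; 0 = negative control wells and 1 = enniatin B 25 µM full block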); conditions: S. cerevisiae pump-expressing triplex, Nile Red efflux flow cytometry; at 10 µM; stronger effect = higher value; the pumps come from Candida albicans
[15] = target: ATP-binding cassette sub-family B member 6 (Homo sapiens) (UniProt Q9NP58); test: ABCB6 transporter inhibitors, pilot screen, K562-ABCB6 cells, flow cytometry, validation set (AID 588550;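 active means inhibition above the screen-wide mean plus 3 SD, about 51%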;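 further: 0% = DMSO wells and 100% = benzethonium chloride 70 µM positive control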); conditions: K562-ABCB6 porphyrin accumulation, 1 h, at 10 µM, stronger effect = higher value
[16] = promoters of myeloid differentiation in arrested cells, primary screen, cell-based, GFP/MAC1 double positive, flow cytometry, validation set (AID 588685;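 active means differentiation response of at least 50%, scaled between solvent and reference control, from cells with both markers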;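 further: compound exposure lasts four days before antibody staining and flow analysis; 0% = DMSO wells and 100% = 5 µM fulvestrant positive control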); conditions: ER-HoxA9 marrow cells, stronger effect = higher value, normalized: vehicle 0, fulvestrant 100

Sequence of Beta-2 adrenergic receptor (Homo sapiens) (P07550 whole entry, looked up): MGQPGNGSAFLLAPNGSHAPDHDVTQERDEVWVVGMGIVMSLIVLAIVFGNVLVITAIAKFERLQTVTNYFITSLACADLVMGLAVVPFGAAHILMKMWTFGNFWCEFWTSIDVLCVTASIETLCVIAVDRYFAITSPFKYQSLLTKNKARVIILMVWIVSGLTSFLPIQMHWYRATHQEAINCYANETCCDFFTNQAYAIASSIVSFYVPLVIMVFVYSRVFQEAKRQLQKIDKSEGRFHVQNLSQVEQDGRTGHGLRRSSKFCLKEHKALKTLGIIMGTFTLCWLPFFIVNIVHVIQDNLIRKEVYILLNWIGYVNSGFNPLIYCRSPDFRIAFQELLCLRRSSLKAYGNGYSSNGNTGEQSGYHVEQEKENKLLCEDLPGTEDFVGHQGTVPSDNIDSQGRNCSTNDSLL
Sequence of AP-2 complex subunit beta (Homo sapiens) (P63010 whole entry, looked up, the tested form may be a part, one chain of several): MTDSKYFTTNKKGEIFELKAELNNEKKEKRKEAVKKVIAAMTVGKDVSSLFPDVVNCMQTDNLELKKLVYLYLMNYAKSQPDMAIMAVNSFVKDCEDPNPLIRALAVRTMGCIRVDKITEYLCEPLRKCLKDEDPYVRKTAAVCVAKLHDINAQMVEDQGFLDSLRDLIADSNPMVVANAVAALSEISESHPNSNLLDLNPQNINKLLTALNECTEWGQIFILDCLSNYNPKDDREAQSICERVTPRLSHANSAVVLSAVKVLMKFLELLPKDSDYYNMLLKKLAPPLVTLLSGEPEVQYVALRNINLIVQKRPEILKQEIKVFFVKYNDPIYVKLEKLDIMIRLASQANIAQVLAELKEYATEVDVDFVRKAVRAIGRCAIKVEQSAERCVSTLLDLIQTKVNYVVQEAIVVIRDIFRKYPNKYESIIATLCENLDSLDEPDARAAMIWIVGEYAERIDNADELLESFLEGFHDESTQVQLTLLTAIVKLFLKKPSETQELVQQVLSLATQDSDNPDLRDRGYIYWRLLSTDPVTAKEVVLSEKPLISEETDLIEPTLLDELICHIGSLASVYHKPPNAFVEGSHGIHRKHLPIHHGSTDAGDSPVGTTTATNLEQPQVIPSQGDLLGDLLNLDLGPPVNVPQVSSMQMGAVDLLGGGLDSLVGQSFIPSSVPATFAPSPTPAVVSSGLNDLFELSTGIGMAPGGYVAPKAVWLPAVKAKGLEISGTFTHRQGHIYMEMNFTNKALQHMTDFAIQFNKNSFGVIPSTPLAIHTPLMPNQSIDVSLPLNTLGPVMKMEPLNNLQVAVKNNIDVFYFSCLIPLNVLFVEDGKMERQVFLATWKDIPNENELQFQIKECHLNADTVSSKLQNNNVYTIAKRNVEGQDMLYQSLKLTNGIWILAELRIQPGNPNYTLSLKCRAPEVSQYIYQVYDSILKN
Sequence of ATP-binding cassette sub-family B member 6 (Homo sapiens) (Q9NP58 whole entry, looked up): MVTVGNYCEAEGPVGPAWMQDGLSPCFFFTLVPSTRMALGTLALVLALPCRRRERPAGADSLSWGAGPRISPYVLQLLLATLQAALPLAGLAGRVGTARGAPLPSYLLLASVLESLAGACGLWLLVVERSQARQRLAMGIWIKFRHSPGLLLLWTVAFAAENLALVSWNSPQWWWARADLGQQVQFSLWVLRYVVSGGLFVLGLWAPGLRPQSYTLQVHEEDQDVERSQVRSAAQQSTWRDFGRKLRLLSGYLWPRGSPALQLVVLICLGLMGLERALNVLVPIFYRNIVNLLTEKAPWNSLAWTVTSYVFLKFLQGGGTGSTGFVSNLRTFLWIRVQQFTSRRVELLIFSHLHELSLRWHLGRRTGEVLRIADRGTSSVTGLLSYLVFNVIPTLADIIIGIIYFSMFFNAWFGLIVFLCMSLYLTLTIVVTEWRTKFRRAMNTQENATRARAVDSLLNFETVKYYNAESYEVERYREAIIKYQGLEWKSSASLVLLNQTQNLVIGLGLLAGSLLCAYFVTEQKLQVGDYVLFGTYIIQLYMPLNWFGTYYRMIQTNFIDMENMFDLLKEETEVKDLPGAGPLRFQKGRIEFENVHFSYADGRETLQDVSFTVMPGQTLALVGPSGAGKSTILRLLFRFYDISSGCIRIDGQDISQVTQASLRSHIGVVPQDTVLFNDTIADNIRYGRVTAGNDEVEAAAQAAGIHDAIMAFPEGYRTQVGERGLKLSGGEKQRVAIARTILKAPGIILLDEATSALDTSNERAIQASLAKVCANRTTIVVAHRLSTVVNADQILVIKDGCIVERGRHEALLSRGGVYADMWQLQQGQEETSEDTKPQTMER
Sequence of Integrin beta-1 (Homo sapiens) + Integrin alpha-4 (Homo sapiens) (P05556 whole entry, looked up): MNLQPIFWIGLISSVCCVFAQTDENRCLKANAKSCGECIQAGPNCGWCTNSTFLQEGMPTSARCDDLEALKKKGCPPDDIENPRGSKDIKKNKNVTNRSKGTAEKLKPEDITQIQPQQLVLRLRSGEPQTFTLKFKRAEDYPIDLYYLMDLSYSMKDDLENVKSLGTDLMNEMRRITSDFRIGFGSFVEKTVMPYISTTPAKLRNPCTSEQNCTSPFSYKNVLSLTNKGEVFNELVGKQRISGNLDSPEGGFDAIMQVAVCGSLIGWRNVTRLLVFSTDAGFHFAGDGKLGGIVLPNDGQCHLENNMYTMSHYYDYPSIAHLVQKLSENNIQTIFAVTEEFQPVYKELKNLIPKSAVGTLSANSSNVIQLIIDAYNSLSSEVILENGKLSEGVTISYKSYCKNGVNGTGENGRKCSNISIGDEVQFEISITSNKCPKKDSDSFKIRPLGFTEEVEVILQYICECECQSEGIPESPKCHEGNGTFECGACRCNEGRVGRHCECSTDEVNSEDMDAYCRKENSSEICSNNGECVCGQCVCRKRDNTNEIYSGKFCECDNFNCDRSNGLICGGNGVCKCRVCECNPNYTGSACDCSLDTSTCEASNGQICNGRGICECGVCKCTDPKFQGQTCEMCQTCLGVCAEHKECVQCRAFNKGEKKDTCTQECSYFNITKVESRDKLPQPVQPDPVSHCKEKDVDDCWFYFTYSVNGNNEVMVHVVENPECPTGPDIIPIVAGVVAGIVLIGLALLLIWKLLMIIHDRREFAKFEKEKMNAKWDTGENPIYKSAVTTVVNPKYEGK
Sequence of Integrin beta-1 (Homo sapiens) + Integrin alpha-4 (Homo sapiens) (P13612 whole entry, looked up): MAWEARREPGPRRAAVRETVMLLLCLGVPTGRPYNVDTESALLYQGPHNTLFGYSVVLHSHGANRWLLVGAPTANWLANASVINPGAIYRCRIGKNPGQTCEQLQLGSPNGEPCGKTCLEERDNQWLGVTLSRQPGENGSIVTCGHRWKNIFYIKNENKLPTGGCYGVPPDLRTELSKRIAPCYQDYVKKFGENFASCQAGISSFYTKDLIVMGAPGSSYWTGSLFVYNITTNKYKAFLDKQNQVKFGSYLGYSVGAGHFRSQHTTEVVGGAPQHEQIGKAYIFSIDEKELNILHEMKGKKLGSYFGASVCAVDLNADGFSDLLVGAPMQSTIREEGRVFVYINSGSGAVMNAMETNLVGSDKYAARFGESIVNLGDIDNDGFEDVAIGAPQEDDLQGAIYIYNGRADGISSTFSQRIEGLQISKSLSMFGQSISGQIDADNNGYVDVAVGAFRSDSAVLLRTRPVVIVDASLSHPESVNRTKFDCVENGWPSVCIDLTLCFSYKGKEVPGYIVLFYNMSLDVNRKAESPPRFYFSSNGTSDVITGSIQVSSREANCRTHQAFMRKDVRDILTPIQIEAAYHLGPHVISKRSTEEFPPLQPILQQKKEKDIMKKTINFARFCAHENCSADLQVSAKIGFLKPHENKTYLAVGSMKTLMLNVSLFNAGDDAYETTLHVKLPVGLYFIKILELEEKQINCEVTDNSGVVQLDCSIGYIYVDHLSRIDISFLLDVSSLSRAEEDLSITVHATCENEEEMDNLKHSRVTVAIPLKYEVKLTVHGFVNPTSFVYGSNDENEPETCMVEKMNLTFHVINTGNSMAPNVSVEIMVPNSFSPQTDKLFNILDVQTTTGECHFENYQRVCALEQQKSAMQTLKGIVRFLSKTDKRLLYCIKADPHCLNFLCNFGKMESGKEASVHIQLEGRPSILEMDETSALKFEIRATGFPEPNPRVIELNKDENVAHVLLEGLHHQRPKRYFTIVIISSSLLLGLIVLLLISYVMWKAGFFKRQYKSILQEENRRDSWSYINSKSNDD
Sequence of Beta-adrenergic receptor kinase 1 (Homo sapiens) (P25098 whole entry, looked up): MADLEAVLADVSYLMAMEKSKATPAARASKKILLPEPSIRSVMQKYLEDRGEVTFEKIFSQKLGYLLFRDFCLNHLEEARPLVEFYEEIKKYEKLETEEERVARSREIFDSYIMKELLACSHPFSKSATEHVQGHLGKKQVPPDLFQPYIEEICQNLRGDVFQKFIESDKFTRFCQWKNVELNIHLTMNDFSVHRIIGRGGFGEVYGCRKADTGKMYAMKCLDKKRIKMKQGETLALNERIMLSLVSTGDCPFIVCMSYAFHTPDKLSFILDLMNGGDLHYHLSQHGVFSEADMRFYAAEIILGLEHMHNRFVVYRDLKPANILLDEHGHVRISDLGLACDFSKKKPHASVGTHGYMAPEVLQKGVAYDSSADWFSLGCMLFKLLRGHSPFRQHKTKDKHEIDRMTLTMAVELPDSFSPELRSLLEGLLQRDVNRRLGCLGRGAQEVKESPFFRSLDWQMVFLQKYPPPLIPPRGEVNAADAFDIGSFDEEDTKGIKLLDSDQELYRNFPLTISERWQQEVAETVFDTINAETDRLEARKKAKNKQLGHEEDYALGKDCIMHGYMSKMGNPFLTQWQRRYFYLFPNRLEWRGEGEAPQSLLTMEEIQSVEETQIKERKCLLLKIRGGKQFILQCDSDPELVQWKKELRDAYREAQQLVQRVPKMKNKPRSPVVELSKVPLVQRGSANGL

COc1ccc(O)c(C2=Nc3ccccc3N=C(c3ccccc3)C2)c1
58.3%: double positive events [6]
inactive: percent of DMSO control GFP [1] 94.6% | GFP response vs DMSO [2] 126% | percent response of DMSO control [3] 116% | GFP response vs DMSO [4] 71.5% | GFP response, % of DMSO [5] 85.2% | vesicle binding response [6] 139% | inhibition [7] -10% | superoxide response (% of plate) [8] 96.7% | aptamer binding inhibition [9] 4% | response [10] -11.7% | inhibition [11] 13% | response [12] -3.39% | binding (% of control) [13] 96.9% | efflux inhibition (fraction of control) [14] 0.34 | inhibition [15] 12% | differentiation response [16] 2.46%

CCC(C(=O)OCCN(CC)CC)c1ccccc1 (stereo not drawn)
57.2%: double positive events [6]
inactive: percent of DMSO control GFP [1] 101% | GFP response vs DMSO [2] 101% | percent response of DMSO control [3] 98.2% | GFP response vs DMSO [4] 85.9% | GFP response, % of DMSO [5] 99.1% | vesicle binding response [6] 33.7% | inhibition [7] 2.55% | superoxide response (% of plate) [8] 97.2% | aptamer binding inhibition [9] 5% | response [10] 8.98% | inhibition [11] 19.7% | response [12] -2.47% | binding (% of control) [13] 98.8% | efflux inhibition (fraction of control) [14] 0.26 | inhibition [15] 6% | differentiation response [16] 14.9%

CCOCC(=O)Nc1nc2ccccc2s1
inactive: percent of DMSO control GFP [1] 92.4% | GFP response vs DMSO [2] 125% | percent response of DMSO control [3] 101% | GFP response vs DMSO [4] 80.9% | GFP response, % of DMSO [5] 94.2% | vesicle binding response [6] 149% | inhibition [7] 2.58% | superoxide response (% of plate) [8] 95.4% | aptamer binding inhibition [9] 6% | response [10] -8.15% | inhibition [11] -1.47% | response [12] 3.42% | binding (% of control) [13] 105% | efflux inhibition (fraction of control) [14] 0.23 | inhibition [15] 12% | differentiation response [16] -0.82%
65.7%: double positive events [6]

COc1ccc2[nH]c(=O)c3c(c2c1)OC(C)(C)C=C3
59.1%: double positive events [6]
inactive: percent of DMSO control GFP [1] 93.7% | GFP response vs DMSO [2] 105% | percent response of DMSO control [3] 89.1% | GFP response vs DMSO [4] 119% | GFP response, % of DMSO [5] 95.1% | vesicle binding response [6] 88% | inhibition [7] -3.16% | superoxide response (% of plate) [8] 99.1% | aptamer binding inhibition [9] 4% | response [10] 5.61% | inhibition [11] -1.86% | response [12] 2.4% | binding (% of control) [13] 101% | efflux inhibition (fraction of control) [14] 0.08 | inhibition [15] 6% | differentiation response [16] 8.8%

O=C(COc1ccccc1)Nc1ccc2c(c1)C(=O)N(CC1CCCO1)C2=O (stereo not drawn)
61.5%: double positive events [6]
active: efflux inhibition (fraction of control) [14] 0.47
inactive: percent of DMSO control GFP [1] 100% | GFP response vs DMSO [2] 102% | percent response of DMSO control [3] 102% | GFP response vs DMSO [4] 113% | GFP response, % of DMSO [5] 106% | vesicle binding response [6] 179% | inhibition [7] 13.7% | superoxide response (% of plate) [8] 110% | aptamer binding inhibition [9] 3% | response [10] 3.99% | inhibition [11] 4.36% | response [12] -0.92% | binding (% of control) [13] 100% | inhibition [15] -12% | differentiation response [16] -8.96%

Cn1nc(-c2ccc(Cl)cc2)nc2c(=O)n(C)c(=O)nc1-2
inactive: GFP response vs DMSO [2] 138% | percent response of DMSO control [3] 74.4% | GFP response vs DMSO [4] 137% | GFP response, % of DMSO [5] 76.7% | vesicle binding response [6] 215% | inhibition [7] -12.2% | superoxide response (% of plate) [8] 79.2% | response [10] 17.6% | inhibition [11] -4.09% | binding (% of control) [13] 108% | efflux inhibition (fraction of control) [14] 0.12 | inhibition [15] -16% | differentiation response [16] -4.99%
active: percent of DMSO control GFP [1] 74.2% | aptamer binding inhibition [9] 45% | response [12] 59.4%
62.1%: double positive events [6]

Cc1ccc2[nH]c(=O)c(Cc3ccccc3)c(O)c2c1
60.7%: double positive events [6]
inactive: percent of DMSO control GFP [1] 102% | GFP response vs DMSO [2] 105% | percent response of DMSO control [3] 107% | GFP response vs DMSO [4] 94.7% | GFP response, % of DMSO [5] 102% | vesicle binding response [6] 224% | inhibition [7] 3.7% | superoxide response (% of plate) [8] 105% | aptamer binding inhibition [9] 0% | response [10] -3.71% | inhibition [11] -9.35% | response [12] 4.49% | binding (% of control) [13] 90.6% | efflux inhibition (fraction of control) [14] -0.07 | inhibition [15] -1% | differentiation response [16] -8.55%

O=C1c2ccccc2N2C(=O)c3ccccc3C2N1Cc1ccco1 (stereo not drawn)
inactive: percent of DMSO control GFP [1] 104% | GFP response vs DMSO [2] 104% | percent response of DMSO control [3] 110% | GFP response vs DMSO [4] 103% | GFP response, % of DMSO [5] 89.8% | vesicle binding response [6] 140% | inhibition [7] -2.43% | superoxide response (% of plate) [8] 95.6% | aptamer binding inhibition [9] 0% | response [10] -16.2% | inhibition [11] -5.51% | response [12] -3.39% | binding (% of control) [13] 99.6% | efflux inhibition (fraction of control) [14] 0.03 | inhibition [15] -8% | differentiation response [16] -1.65%
61%: double positive events [6]

Cc1ccc2c(ccc(=S)n2C)c1
54.1%: double positive events [6]
inactive: percent of DMSO control GFP [1] 103% | GFP response vs DMSO [2] 97.2% | percent response of DMSO control [3] 115% | GFP response vs DMSO [4] 93.3% | GFP response, % of DMSO [5] 102% | inhibition [7] 7.85% | superoxide response (% of plate) [8] 87.8% | aptamer binding inhibition [9] 4% | response [10] -14% | inhibition [11] -3.91% | response [12] 0.7% | binding (% of control) [13] 97.7% | efflux inhibition (fraction of control) [14] -0.01 | inhibition [15] 19% | differentiation response [16] 1.22%
active: vesicle binding response [6] 44.4%
